Sampled rows, rich in hits. Any-hit rate of the full collection: about 4.7%.
MPTP inh = inhibitors of mitochondrial permeability transition pore; isolated mouse mitochondria, Ca2+ swelling absorbance, 30 min; inhibition, % at 10 µM; 1.4% of 360,000 active; AID 602449;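 active = inhibition of 50% or more, scaled per plate between neutral and stimulator controls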
ADAM17 inh = inhibitors of human ADAM17; 0.83% of 370,000 active; P78536; AID 720648; recombinant ADAM17, EDANS/DABCYL FRET peptide cleavage; inhibition, % at 6.95 µM;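 active = inhibition above the mean of compounds lying between control limits plus 3 SD, set per campaign, cut at about 8.5% in these data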
rCAG binder = molecules binding r(CAG) RNA repeats | r(CAG) RNA repeat, TO-PRO-1 dye displacement fluorescence | inhibition, % at 3 µM | 1.3% of 370,000 active;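 active = inhibition above the plate cutoff, the mean of all test compounds on that plate plus 3 SD, cut at about 35% in these data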;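 also: higher means more dye released from RNA so lower well fluorescence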
Pemphigus Ab inh = blocks pemphigus antibody binding to human desmoglein-3; P32926; DSG3-coupled beads, scFv-anti-DSG3-GFP binding, flow cytometry; stronger effect = lower value; binding (percent of control), % at 10 µM; AID 588358; 0.48% of 310,000 active;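 active = binding more than 3 SD below its plate's average and above zero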;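 also: hits lower antibody fragment binding to DSG3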
ADAM10 inh = ADAM10 inhibition, QFRET primary screen; O14672; recombinant ADAM10, EDANS/DABCYL FRET peptide cleavage, 3 h; inhibition, % at 7 µM; 0.62% of 370,000 active;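 active = inhibition above a per-campaign cutoff equal to the mean of compounds falling between control-based bounds plus 3 SD, cut at about 20% in these data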
KLK7 zymogen act = proKLK7 (human) activation, primary screen. P49862. 0.9% of 370,000 active. activation, % at 7 µM. purified proKLK7, EDANS-DABCYL substrate fluorescence; 100% is mature enzyme control, 0% vehicle;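 active = activation above the mean of all tested compounds plus 3 SD, computed per campaign excluding outliers beyond control limits, cut at about 13% in these data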
Target sequence (P49862 whole entry, looked up): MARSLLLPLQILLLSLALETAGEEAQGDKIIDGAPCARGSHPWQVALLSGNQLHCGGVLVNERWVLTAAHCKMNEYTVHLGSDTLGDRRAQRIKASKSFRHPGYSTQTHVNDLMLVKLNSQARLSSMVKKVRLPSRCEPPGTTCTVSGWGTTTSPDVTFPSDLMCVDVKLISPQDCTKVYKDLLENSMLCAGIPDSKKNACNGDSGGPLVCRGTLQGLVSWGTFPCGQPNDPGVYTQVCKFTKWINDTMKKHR
Rh123 counter = Rhodamine 123 counter-screen of mitochondrial pore hits; shares compounds with MPTP inh; isolated mitochondria, membrane potential, Rhodamine 123 fluorescence; inhibition, % at 10 µM; 78% of 5,000 active; in the data active = inhibition above about 22%
MPTP abs DR = MPTP inhibition, dose response swelling confirmation; shares compounds with MPTP inh; isolated mitochondria swelling, absorbance; IC50, µM; 58% of 780 active; in the data active = IC50 below about 20 µM
MPTP counter DR = active in counter-screen for permeability transition pore inhibitors. shares compounds with MPTP inh. 49% of 780 active. isolated mitochondria counterscreen, fluorescence read-out. IC50, µM; in the data active = IC50 below about 80 µM
Large screens that a line does not name were inactive (follow-up assays come after a bar, where shown).

O=C(Nc1ccc(Br)cc1)Nc1ccccc1F	MPTP inh 80 | Rh123 counter 90
CN(CC(=O)Nc1ccc(Cl)cc1)c1ccc(S(=O)(=O)N2CCCCC2)cc1[N+](=O)[O-]	MPTP inh 82 | Rh123 counter 67
COc1ccc(-c2cc(C(=O)Nc3sc4c(c3C#N)CCCC4)c3ccccc3n2)cc1	none
CC(=C/c1ccccc1)/C=N/NC(=O)CSc1nc(C)cc(C)n1	MPTP inh 62.0 | Rh123 counter 32.5
Cc1ccc(-c2nn(-c3ccccc3)cc2CNCc2ccccc2)cc1	MPTP inh 96 (no result: Pemphigus Ab inh) | Rh123 counter inactive | MPTP abs DR 4.7 | MPTP counter DR 30
N#Cc1cc2c(=O)n3ccccc3nc2n(-c2ccc(Cl)cc2)c1=O	none
O=S(=O)(c1ccc(-c2ccccc2)cc1)N1CCOCC1	none
COC(=O)c1sc2nc(-c3ccccc3)nc(N3CCN(C)CC3)c2c1C	MPTP inh 75.8 | Rh123 counter inactive | MPTP abs DR 9.8 | MPTP counter DR inactive
CN=C1N(C)C[C@@H]2[C@@H]3C(=O)N(C)C(=O)[C@@H]3[C@](Cc3ccccc3)(C(=O)OC)N12	none (no result: ADAM17 inh, rCAG binder, ADAM10 inh, KLK7 zymogen act)
CCN(CC)S(=O)(=O)c1cccc(-c2nnc(SCCOc3ccccc3)o2)c1	none
C1=C(CCNc2ncnc3c2[nH]c2ccccc23)CCCC1	MPTP inh 104 | Rh123 counter 83
COc1cccc(NC(=O)CSc2ncnc3c2cnn3Cc2ccccc2)c1	MPTP inh 55.2 | Rh123 counter 39.5
O=C(Cc1ccccc1)NC(NC(=S)Nc1cc(Cl)ccc1Cl)C(Cl)(Cl)Cl (centres undefined)	MPTP inh 97.8 (no result: Pemphigus Ab inh) | Rh123 counter 70.2
O=C(NNc1c2ccccc2nc2ccccc12)c1ccccc1O	MPTP inh 87 | Rh123 counter 43
Cc1cc(N2CCN(CC(C)(C)O)C[C@@H]2C)ccc1N1CCN(CC(C)(C)O)[C@H](C)C1	none (no result: MPTP inh, Pemphigus Ab inh)
Cc1cc(SCC(=O)N/N=C/c2ccc(O)cc2O)c(C)cc1Br	MPTP inh 91 | Rh123 counter 56
CCOC(=O)CSc1ccc(S(=O)(=O)N2CCCCC2)cc1[N+](=O)[O-]	none
CCCCCCc1cc2cc(C(=O)Nc3ccccc3OC)c(=O)oc2cc1O	MPTP inh 57.0 | Rh123 counter inactive | MPTP abs DR 2.57 | MPTP counter DR <2.5
O=C(Nc1ccccc1)Nc1ccc(Cl)c(S(=O)(=O)N2CCOCC2)c1	MPTP inh 62.2 | Rh123 counter 85.7
CC(=O)c1ccc(N2CCC(c3cc(-c4ccc(Cl)cc4)n[nH]3)CC2)c([N+](=O)[O-])c1	none (no result: ADAM17 inh, rCAG binder, ADAM10 inh, KLK7 zymogen act)
Cc1ccc([N+](=O)[O-])cc1NC(=O)c1ccc(-c2ccccc2)cc1	none
CCOC(=O)c1cccc(NC(=O)CN(C)S(=O)(=O)c2ccc(C)c(C)c2)c1	none (no result: MPTP inh, Pemphigus Ab inh)
O=C(Nc1cccc([N+](=O)[O-])c1)NC1CCCCN(Cc2ccc(Cl)cc2)C1=O (centres undefined)	none (no result: MPTP inh, Pemphigus Ab inh)
COc1cc(O)c2c(=O)c3c(O[C@H]4O[C@@H](CO)[C@H](O)[C@@H](O)[C@@H]4O)ccc(O)c3oc2c1	none
CC(=O)c1c(C)[nH]c(C(=O)OCC(=O)Nc2ccc(C)cc2[N+](=O)[O-])c1C	MPTP inh 100 | Rh123 counter 90
COC(=O)C1=C(C)N(C)C(=NCc2ccccc2)NC1CCc1ccccc1 (centres undefined)	none (no result: MPTP inh, Pemphigus Ab inh)
FC(F)Oc1ccc(NC(=S)NCc2cccnc2)cc1	none
C=CCN1C(=S)CC(c2ccccc2)=Nc2ccccc21	none
O=C(NC(=S)Nc1nc2c(s1)CSc1ccccc1-2)c1ccccc1	MPTP inh 95 | Rh123 counter 91
Cc1ccc(-c2cc(NC(=O)Cc3c[nH]c4ccccc34)ccc2N(C)c2cccnc2)cc1	none (no result: MPTP inh, Pemphigus Ab inh)
CCOC(=O)c1c(C)[nH]c(C(=O)N/N=C\c2ccccc2Cl)c1C	MPTP inh 92.3 | Rh123 counter 88.3
O=C1N[C@@H](Cc2ccccc2)COC(=O)[C@H](Cc2ccc(F)cc2)C/C=C\C[C@H]1CC(=O)N(CCO)Cc1ccccc1	none
CC(/C=N/n1c(-c2cc(C)[nH]n2)n[nH]c1=S)=C\c1ccco1	none (no result: Pemphigus Ab inh)
COc1ccc(-c2nc(N3CCN(C)CC3)sc2-c2ccc(OC)cc2)cc1	MPTP inh 74.3 (no result: Pemphigus Ab inh) | Rh123 counter inactive | MPTP abs DR inactive | MPTP counter DR inactive
O=S(=O)(NCCN1CCOCC1)c1ccc2ccccc2c1	none
COc1ccc(CNCC(O)COc2cccc3c2OC(C)(C)C3)cc1 (centres undefined)	MPTP inh 75 (no result: Pemphigus Ab inh) | Rh123 counter 46
FC(F)(F)Oc1cccc(Cn2ccc3ccc(-c4ccc5ccn(Cc6cccc(OC(F)(F)F)c6)c5c4)cc32)c1	none (no result: MPTP inh, Pemphigus Ab inh)
CCCCNC(=O)c1cc2c(-c3ccc(Cl)cc3)nn(C)c2s1	none
COc1ccc(C(Nc2ccccn2)c2oc(CO)cc(=O)c2O)cc1 (centres undefined)	MPTP inh 96 | Rh123 counter inactive
Cc1noc(C)c1C(=O)Nc1sc(C)c(-c2ccccc2)c1C#N	MPTP inh 73.6 | Rh123 counter 79.7
COc1ccc(NS(=O)(=O)c2ccc3c(c2)Cc2ccccc2-3)cn1	MPTP inh 84 | Rh123 counter 87
CC(=O)Nc1nc2ncccn2c1-c1ccccc1	none (no result: MPTP inh, Pemphigus Ab inh)
Cc1ccc(CN2CCSc3ccc(C(=O)N4CCN(c5ncccn5)CC4)cc32)cc1	MPTP inh 66 (no result: ADAM17 inh, rCAG binder, ADAM10 inh, KLK7 zymogen act) | Rh123 counter 95
COC(=O)C[C@@H]1CC[C@H]2[C@@H](COc3ccc(NC(=O)Nc4ccc(C)cc4)cc3C(=O)N2C)O1	none (no result: MPTP inh, Pemphigus Ab inh)
Cc1ccc(S(=O)(=O)NC(=O)C2(C)CCN2C(=O)C2CCCCC2)cc1 (centres undefined)	none (no result: Pemphigus Ab inh)
O=[N+]([O-])c1ccc2[nH]c(=S)[nH]c2c1	none
COc1ccccc1C(=O)COC(=O)c1nc(Cl)ccc1Cl	none
CCC(O)(c1ccc(NC(=O)OC(C)(C)C)cc1)c1cc(OC)cc(OC)c1 (centres undefined)	none (no result: MPTP inh, Pemphigus Ab inh)
Cc1cccc(Cl)c1NC(=O)N1CCN(c2ccnc3cc(Cl)ccc23)CC1	none
Cc1ccnc(SCC(=O)Nc2sc3c(c2C#N)CCCC3)n1	MPTP inh 100.4 | Rh123 counter 125.0
